Screens (PubChem BioAssay)
UbGFP stabilizer = Ubiquitin-GFP Assay; Ubiquitin-GFP reporter cells, proteasome inhibition, GFP fluorescence; response scale: untreated = 0%, 10 µM MG-132 = 100%; Potency, µM (doses to about 45.9 µM), without a hit: at the highest dose activation (GFP accumulation), usual class: activators; 67,000 tested, under 10 active; AID 526, 2006; active = well fitted activation curve with a large enough effect, not every such curve was filed as active; inconclusive = small, poorly fitted or top-dose-only effect, or another doubt; inactive = no such curve, though single readings can be large or run the other way; note: potency is the fitted concentration of half-maximal effect
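Proteasome block read as GFP accumulation: ubiquitin(G76V)-GFP U2OS cells exposed to compound (2.9 nM–46 uM) for 4 hr at 37 C. Normalization used untreated cells as 0% and 10 uM MG-132 as 100%; concentration-response curves fitted.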
Tau fil binding = qHTS Assay for Tau Filament Binding; Microtubule-associated protein tau (Homo sapiens), P10636; recombinant tau filaments, thioflavin S fluorescence, 15 h; filaments grown with octadecylsulfate alongside compound; Potency, µM (series often up to 57.1 µM), inactives show top-dose activity change, negative = inhibition; hit rate 2% among 71,000;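 note: potency is the fitted concentration of half-maximal effect; % is set by controls: 0 for no effect and ±100 for the full control effect; actives lower thioflavin S fluorescence by blocking filaments or displacing dye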
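His-tagged recombinant human tau (exons 2, 3, 10; 1 uM final) fibrillized with 30 uM sodium octadecylsulfate, 15 h at 37 C, in pH 7.4 HEPES buffer with 10 uM thioflavine S and 5 mM DTT. Reduced ThS fluorescence (450/510 nm) marks activity.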
HBB splicing = qHTS Assay for Modulators of Hemoglobin Beta Chain Splicing; hit rate 0.06% among 65,000; HBB splicing reporter cell assay, activation; EGFP reporter with mutant IVS2-654 intron; response scale: normalised to 500 nM splice-correcting PNA; Potency, µM (titrated, usually from 46.1 µM), without a hit: at the top dose activation, hits mostly activators; note: potency is the fitted concentration of half-maximal effect; 0% is about no effect
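Compounds were applied for 2 days to HeLa EGFP-654 cells, 500/well in Optimem with 2% FCS. The reporter's EGFP is disrupted by mis-splicing of beta-globin intron IVS2-654. Readout: summed well GFP fluorescence from 488 nm laser scanning; reference was 500 nM antisense […] 654 PNA.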
DNA Pol III inh = qHTS Assay for Inhibitors of DNA Polymerase III Holoenzyme System; hit rate 0.25% among 71,000; Potency, µM (doses to about 57.1 µM), without a hit: at the top dose activity change, negative = inhibition; reconstituted DNA polymerase III holoenzyme replication, biochemical; AID 603, 2007; note: potency is the fitted concentration of half-maximal effect; % is set by controls: 0 for no effect and ±100 for the full control effect
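Reconstituted *E. coli* holoenzyme (0.35 nM Pol III, 1 nM beta, 154 nM SSB, 2 nM primase) was preincubated with compound for 15 min at RT. Synthesis on 1.4 nM ssM13Gori ran 35 min, then was stopped with PicoGreen/EDTA and read as dsDNA fluorescence.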
GFP derepression = qHTS Assay for Epigenetic Modulators. mouse C127i GFP locus derepression, cytometry, 30 h. Potency, µM (highest dose often 46.1 µM), without a hit: at the top dose GFP derepression (activation). hit rate 0.09% among 68,000; note: % of control where 0% means no effect
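Derepression screen: silenced CMV-GFP reporter in murine C127i cells, 30 h compound incubation at 37 C, washed cells imaged by laser-scanning cytometer to enumerate GFP-expressing objects of 20 to 120 um.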
15-hLO inh = qHTS Assay for Inhibitors of 15-hLO (15-human lipoxygenase); hit rate 1.4% among 74,000; Polyunsaturated fatty acid lipoxygenase ALOX15 (Homo sapiens), P16050; purified 15hLO-1, xylenol orange hydroperoxide absorbance; Potency, µM (highest dose often 57.1 µM), inactives show top-dose activity change, negative = inhibition, hits mostly inhibitors; note: potency is the fitted concentration of half-maximal effect; % is set by controls: 0 for no effect and ±100 for the full control effect; nearly all actives have a fitted effect of over 55% in size
Target sequence (P16050 whole entry, looked up): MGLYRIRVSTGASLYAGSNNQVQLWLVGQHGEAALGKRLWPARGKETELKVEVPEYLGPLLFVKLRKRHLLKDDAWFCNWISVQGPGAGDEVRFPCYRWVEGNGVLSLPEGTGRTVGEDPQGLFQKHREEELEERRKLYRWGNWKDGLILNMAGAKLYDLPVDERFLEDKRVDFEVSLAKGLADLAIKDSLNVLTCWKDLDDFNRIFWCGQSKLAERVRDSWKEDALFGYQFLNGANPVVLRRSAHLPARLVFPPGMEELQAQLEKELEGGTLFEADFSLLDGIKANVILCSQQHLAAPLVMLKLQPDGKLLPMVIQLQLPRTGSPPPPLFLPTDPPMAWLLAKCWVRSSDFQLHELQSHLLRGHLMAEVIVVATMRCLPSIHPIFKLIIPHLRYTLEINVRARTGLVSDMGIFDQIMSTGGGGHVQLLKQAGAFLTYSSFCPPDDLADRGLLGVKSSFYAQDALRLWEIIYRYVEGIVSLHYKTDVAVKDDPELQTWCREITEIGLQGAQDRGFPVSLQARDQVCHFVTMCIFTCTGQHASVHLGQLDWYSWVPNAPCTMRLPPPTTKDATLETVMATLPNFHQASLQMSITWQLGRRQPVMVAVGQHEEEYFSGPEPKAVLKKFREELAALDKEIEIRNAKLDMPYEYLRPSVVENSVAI
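Inhibition is scored from a chromogenic endpoint. After 15 min enzyme-compound contact, arachidonic acid (50 uM final) reacts 6 min with 40 nM 15hLO-1 at room temperature, then Fe-XO reagent is added for 30 min and absorbance ratio recorded.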
* hit, by the source's call; i = inactive; ? = inconclusive; . = no result shown; ! = not confirmed by another sample; [ ] = remark or other dose. The list is not random: actives were taken first. Their share in the collection is about 3.2%. Unless noted, calls come from the whole dose curve; as a rule, active = well fitted curve in the direction sought with a large enough effect; inconclusive = small, poorly fitted or top-dose-only effect, or another doubt; inactive = no such curve, though single readings can be large; an effect the other way counts as inactive or inconclusive.

SMILES	UbGFP stabilizer	Tau fil binding	HBB splicing	DNA Pol III inh	GFP derepression	15-hLO inh
CC(C)=CCC/C(C)=C/CO	2%[9.17 µM]	10%[11.4 µM]	6%[9.22 µM]	1%[11.4 µM]	2%[9.22 µM]	7.9µM*!
COc1ccc2oc(=O)c(C(=O)N3CCN(c4ccccc4C)CC3)cc2c1	-4%	16µM*	-1%	-4%	-2%	-3%
C/C(CC/C(C)=N/O)=N/O	-1%[9.17 µM]	8%[11.4 µM]	3%[9.22 µM]	-3%[11.4 µM]	-3%[9.22 µM]	8%[11.4 µM]
COc1cccc(Nc2ncc3nc(-c4cccs4)c(=O)n(CCC#N)c3n2)c1	6.3µM*	105%	6%	-8%	?	-7%
COc1ccc(CN[C@H](C)C(=O)O)cc1	1%[9.17 µM]	-5%[11.4 µM]	2%[9.22 µM]	-3%[11.4 µM]	-2%[9.22 µM]	4%[11.4 µM]
CN(C)CCn1c(CO)nc2c1c(=O)n(C)c(=O)n2C	-1%[9.17 µM]	4%[11.4 µM]	6%[9.22 µM]	-1%[11.4 µM]	5%[9.22 µM]	3%[11.4 µM]
O=C(O)CC12C[C@H]3C[C@@H](CC(O)(C3)C1)C2	-2%[9.17 µM]	-5%[11.4 µM]	3%[9.22 µM]	-4%[11.4 µM]	2%[9.22 µM]	-5%[11.4 µM]
COc1cccc(C2=NOC(C(=O)NC(C)C)C2)c1 (stereo unspecified)	8%	0%	-4%	2%	8%	-3%
CCOc1ccc2nc(S(N)(=O)=O)sc2c1	.	.	.	.	-4%[20.6 µM]	.
C=C(C)COc1ccc(-c2ncncc2Oc2ccc(OC)cc2)c(O)c1	-5%	20µM*	-2%	1%	3%	-3%
COc1ccccc1OCCCCNCCO	-2%	13%	-1%[9.22 µM]	-1%	-2%	-15%
C[N@+]1(CCC(=O)c2ccccc2)CC[C@H]2CC[C@H](C2)C1	-8%[9.17 µM]	7%[11.4 µM]	0%[9.22 µM]	-9%[11.4 µM]	-3%[9.22 µM]	3%[11.4 µM]
CN(C)CC(CN(C)C)c1ccccn1	14%[9.17 µM]	0%[11.4 µM]	3%[9.22 µM]	-11%[11.4 µM]	0%[9.22 µM]	7%[11.4 µM]
CN1CCN(CCCN2c3ccccc3Sc3ccc(S(=O)(=O)N(C)C)cc32)CC1	7%[20.5 µM]	-28%[25.6 µM]	-1%[20.6 µM]	-5%[25.6 µM]	-2%[20.6 µM]	19%[25.6 µM]
Nc1cc(N)cc(-c2nc3ccccc3[nH]2)c1	-1%	6.3µM*	.	-11%	0%	0%
O=S1(=O)CC(NCc2ccccc2)C(Nc2ccccc2)C1 (stereo unspecified)	-8%	-14%	0%	-7%	-3%	4%
Nc1ncnc2c([C@@H]3O[C@@H](CO)[C@H](O)[C@@H]3O)nsc12	-6%[9.17 µM]	8%[11.4 µM]	6%[9.22 µM]	-7%[11.4 µM]	-3%[9.22 µM]	-4%[11.4 µM]
CC(C)=CCCC(C)N(C=O)C(C)CCC=C(C)C (stereo unspecified)	7%	-3%	-2%	-4%	-2%	7.9µM*
COc1ccc(N2CCC(CNC(=O)Nc3ccc(OC)cc3OC)C2)cc1 (stereo unspecified)	-6%	20µM*	-1%	5%	0%	?
O=C(Nc1ccc2c(c1)OCO2)c1cncc(Br)c1	.	.	.	.	5%[20.6 µM]	.
COCCn1c(C)nc2oc3ccc(Br)cc3c(=O)c2c1=O	-10%	16µM*	0%	-9%	3%	8%
Cc1ccc2nc(C)cc(OCC(=O)O)c2c1	18%	10%	-2%	-6%	-1%	0%
Cc1ccc(/C=c2\sc3nc(-c4cccs4)nn3c2=O)o1	23%	8%	2%	-24%	6%	13µM*
Cc1ccc(CNC(=O)C2CNc3cc(C)ccc3O2)cc1 (stereo unspecified)	-5%	-5%	-1%[57.5 µM]	-9%	3%	1%
O=Nc1c(-c2c(O)[nH]c3ccccc23)[nH]c2ccccc12	3%	0.4µM*	1%	-14%	-1%	?
SMILES	UbGFP stabilizer	Tau fil binding	HBB splicing	DNA Pol III inh	GFP derepression	15-hLO inh
C=CC(C)(O)CC/C=C(\C)CCC=C(C)C (stereo unspecified)	.	.	.	.	.	13µM*
CCOc1ccc2nc(COC(=O)c3ccco3)c(C(C)=O)[n+]([O-])c2c1	2%	6%	1%	-3%	2%	2%
Cc1ccc(O)c(N=CC2=C(O)c3ccccc3C2=O)c1	7%	7.9µM*	1%	-23%	-2%	?
COc1cc(C2CC(=O)N3CN(Cc4ccco4)CSC3=C2C#N)ccc1OCc1ccccc1 (stereo unspecified)	-10%	-11%	0%	-5%	.	6.3µM*
CCOc1ccc2nc3cc(N=Nc4ccc(N)nc4N)ccc3c(N)c2c1	5%[9.17 µM]	35%[11.4 µM]	-1%[9.22 µM]	3.2µM*	2%[9.22 µM]	59%[11.4 µM]
O=C(NCCSc1c[nH]c2ccccc12)c1ccc(Br)o1	7%	1%	0%	-4%	.	25µM*
N#CCCN1CCN(C(=S)c2ccc(-c3ccc(Cl)c(Cl)c3)o2)CC1	7%	13µM*	.	25%	-2%	?
Clc1ccc(CSC2=NCCN2)cc1Cl	-6%[9.17 µM]	5%[11.4 µM]	2%[9.22 µM]	-9%[11.4 µM]	2%[9.22 µM]	-12%[11.4 µM]
CCOC(=O)OCC1OC(C#Cc2ccccc2)C=CC1OC(=O)OCC (stereo unspecified)	.	.	-2%[9.22 µM]	.	.	-5%[11.4 µM]
CCN(CC)c1ccc2c(c1)CCCN2	-2%	25µM*	-1%	-5%	?	?
NC(=S)NCCC[C@@H](N)C(=O)O	-6%	-1%	-1%	3%	0%	-28%
O=S(=O)(Nc1ccc2c(c1)OCCO2)c1cccc2nsnc12	13%	-18%	-1%	-3%	0%	6%
Nc1nccc(Nc2ccc(S(N)(=O)=O)cc2)n1	-1%[9.17 µM]	4%[11.4 µM]	0%[9.22 µM]	-1%[11.4 µM]	-2%[9.22 µM]	2%[11.4 µM]
CCN(CC)CCNC(=O)CCCCn1c(=S)[nH]c2c([nH]c3ccc(OC)cc32)c1=O	-7%	45%	1%	0%	3%	13µM*
C[C@H](CN(C)C)C(=O)c1ccccc1C(=O)O	1%[9.17 µM]	-4%[11.4 µM]	3%[9.22 µM]	7%[11.4 µM]	3%[9.22 µM]	6%[11.4 µM]
